# The campaign covered roughly 53,000 compounds. About 900 (1.7%) showed an effect of 50% or more. The entries come from a sample that favours strong results as a whole.
# Test system: Mycobacterium tuberculosis
# Assay: Cornell - Phenotypic assay to identify agents that inhibit growth of Mycobacterium tuberculosis
# Assay type: functional
# Parameters: scale not given: direction of the effect not stated beside the values
# Settings: 10 mM as filed; unlikely as a test dose
row,SMILES,Percent Effect [%]
1,Cc1nnc([C@@]23CCO[C@@H]2CCN(Cc2ccc4c(c2)OCO4)C3)o1,-5.266
2,CCc1cc(NCCS(=O)(=O)N(C)C)nc(N2CCOCC2)n1,22.77
3,O=C(NC1CCCN(CCc2ccccc2)C1)c1ccccn1 (stereo not drawn),35.43
4,CCc1ccc(S(=O)(=O)Nc2ccn(CC(=O)OC)n2)cc1,68.94
5,CC(C)(C)c1cc(NC(=O)NCCc2nnc3n2CCC3)c(C#N)s1,18.93
6,Cc1[nH]ccc1C(=O)N(Cc1ccc(O)cc1)CC1CC1,103.8
7,O[C@@H]1CN(c2nc3ccccc3o2)CC[C@H]1c1ccc2c(c1)OCO2,1.12
8,CN(C)CCC1CCN(c2cc(N3CCCC3CO)ncn2)CC1 (stereo not drawn),-19.44
9,O=C(CC1CC1)N1CCN(Cc2ccncc2)c2ncccc2C1.O=C(O)C(F)(F)F.O=C(O)C(F)(F)F,7.793
10,O=C(CCC(=O)N1CCC(Oc2ncccc2Br)CC1)c1ccccc1,95.35
11,Fc1cccnc1O[C@@H]1CN(Cc2ccccn2)[C@@H]2CCCO[C@@H]21.O=C(O)C(F)(F)F.O=C(O)C(F)(F)F,2.355
12,CC1(C)OC(=O)N(CC(=O)N2CCC(c3ccccc3F)C2)C1=O (stereo not drawn),22.76
13,Cc1ccc(N2CCCC3(COCCN(c4nccs4)C3)C2)nn1.O=C(O)C(F)(F)F.O=C(O)C(F)(F)F (stereo not drawn),20.96
14,CC(=O)N1CCC2(CCN(S(=O)(=O)c3ccccc3)CC2)C1,-13.67
15,CCOc1cccc2c1OCC(C(=O)NS(=O)(=O)c1ccc(Br)s1)=C2,-17.73
16,Cc1cc(C)n(CC(=O)N2CCCCC2CCN2CCCC2=O)c(=O)n1 (stereo not drawn),8.917
17,COc1ccccc1C(O)CNCc1c(C(C)C)nn(C)c1N(C)C (stereo not drawn),50.62
18,COc1ccc(N2CCC(NCc3csc(C(C)C)n3)CC2)cc1,77.68
19,CC(C)NC(=O)Nc1nc2c(s1)CN(C(=O)NCc1cccs1)CC2,53.32
20,Cn1cc(CN2CCc3nc4sccc4c(=O)n3CC2)cn1,-10.08
21,CN1CCCC(c2cccc(-c3ccccc3F)n2)C1 (stereo not drawn),55.32
22,CCc1ccc(CN2CCN(c3ccc(Cl)nn3)CC2)nc1,44.3
23,Cc1ccc(N2CCCN(C(=O)c3n[nH]c4c3CCC4)CC2)nn1,19.39
24,CC[C@H]1CN(C(=O)c2cccc(-n3cnnc3)n2)CC[C@@]1(C)O,-27.2

row,SMILES,Percent Effect [%]
1,COc1c(C2CCCN2C(=O)c2cncnc2C)c(C)nn1C (stereo not drawn),-27.58
2,Cc1cc(O)cc(=O)n1CCCC(=O)Nc1n[nH]c2ccccc12,81.79
3,COc1cccc(-c2cc(C(=O)N3N=C(C)CC3(O)C(F)(F)F)[nH]n2)c1 (stereo not drawn),58.69
4,CNC(=O)c1cnn2c(C3CCCN3)ccnc12 (stereo not drawn),-26.66
5,Cc1cccc(-c2ccc(C(=O)N3CCN(C(C)C)CC3)c(=O)[nH]2)c1,26.41
6,O=C(COc1coc(CN2CCCCC2)cc1=O)c1ccc(Cl)cc1,53.44
7,CCOc1ccc(C(F)(F)F)cc1NC(=O)N1CCNC(=O)C1,13.57
8,Cc1noc(C(C)NC(=O)[C@@H](C)NC(=O)OC(C)(C)C)n1 (stereo partly drawn),27
9,Cc1noc(C)c1CC(=O)N[C@@H]1CC[C@@H](Oc2ccccc2)[C@@H]1O,21.6
10,CCN(CC)c1ccc(NS(=O)(=O)c2cnn(C)c2)cn1,9.807
11,O=C(COc1ccc2c(c1)CCC2)N1CCOCC1c1ncon1 (stereo not drawn),12.9
12,CC1(C(=O)NCCCOc2ccccc2F)CC(=O)N2C=CC=CC2=N1 (stereo not drawn),24.68
13,CC(=O)Nc1nc(C(=O)NCc2ccc(N3CCCCC3)cc2)cs1,-6.079
14,COC(=O)c1sccc1S(=O)(=O)NCCc1ccoc1,39.87
15,OC(COCc1ccco1)CN1CCC(Cn2cccn2)CC1 (stereo not drawn),-18.82
16,CCOc1ccccc1C(=O)NS(=O)(=O)c1ccc2c(c1)OCCCO2,27.03
17,CCC(CO)NCc1ccc(-c2ccc(Cl)cc2)o1.Cl (stereo not drawn),16.24
18,CCC(Nc1nc(C(C)C)nc2c1cnn2C)c1ccncc1 (stereo not drawn),25.2
19,Cc1ccccc1C(C(=O)NCCSC(C)C)N(C)C (stereo not drawn),29.49
20,Cc1nc(C)n(CC2CCCN2Cc2cccc3c2OCCO3)n1 (stereo not drawn),-6.241
21,COc1cc(N2C[C@H]3OCC[C@H]3[C@H](C(=O)N3CCCC3)C2)ncn1,-33.02
22,CN1C(=O)[C@H]2CC[C@@H]1CN(c1ncnc3ccsc13)C2,26.9
23,NC(=O)CCNCc1c(Cl)cccc1N1CCCC1,-9.412
24,CCN(Cc1cccc(C)c1)Cn1nc(C)c2c(C)onc2c1=O,-12.96

row,SMILES,Percent Effect [%]
1,CCn1cc(CN2CCC(c3ncc(Cl)cc3S(C)(=O)=O)CC2)c(C)n1,37.62
2,O=C1C(Nc2nccn3cnnc23)CCN1c1cccc(Cl)c1 (stereo not drawn),-12
3,CN(C)c1ncc(NS(=O)(=O)c2ccc(OC(F)(F)F)cc2)cn1,23.91
4,O=C(NCCc1ccccc1)NCCN1CCC(c2cccs2)CC1,45.08
5,COc1ccc(CN2CC(=O)N(c3ccc(C)cc3)CC2C)cc1O (stereo not drawn),5.464
6,CC(C)N1CCCC(c2cc(C(F)(F)F)nc3nccn23)C1 (stereo not drawn),55.76
7,Cc1nccn1-c1ccc(C(=O)NCC(F)(F)F)nn1,18.88
8,Cc1nccn1CCCn1cncc1-c1ccc2c(c1)CCCN2C.Cl,0.2069
9,Cc1nc(CN2CCO[C@@H]3CN(C(=O)CC4CC4)CC[C@@H]3C2)cs1,21.81
10,CN(C)CCn1c(=O)oc2ccc(NC(=O)CC(C)(C)C)cc21,16.94
11,CN1CCN(C(=O)c2cc(-c3cnc(N4CCCC4)nc3)cn2C)CC1,2.355
12,Cc1cnn(C2CN(Cc3nc(-c4ccsc4)no3)C2)c1,18.79
13,O=C(CN1CC(c2nc(-c3ccco3)no2)C1)NCc1ccc(F)cc1.O=C(O)C(=O)O,26.13
14,Cc1cnn(CC2CCCN2C(=O)c2ccc3nnc(C)n3c2)c1 (stereo not drawn),107.3
15,O=C(NCC1CCOC1)c1csc(-c2ccc(F)cc2)n1 (stereo not drawn),-10.74
16,O=C(NCCNC(=O)c1scnc1Cl)c1cccs1,-53.65
17,CCc1nccn1C1CCCN(C(=O)c2c(C)nsc2NC)C1 (stereo not drawn),-1.736
18,CCCc1cncnc1N1CCC2(CCC(=O)N(CCOC)C2)CC1,-26.49
19,Cn1cc(S(=O)(=O)N2CCC(OCCCc3ccccc3)C2)cn1 (stereo not drawn),25.94
20,CCc1nc(CN(C)C(=O)c2cc(CN(CC)CC)c(CC)o2)no1,11.36
21,CN(C)Cc1cnc(C2CN(C(=O)c3ccccc3Cl)CCO2)[nH]1 (stereo not drawn),-0.6177
22,CCCc1nc(C)c(C(=O)NCCN2CCN(CC)CC2)s1,13.14
23,Cc1ccc(F)cc1S(=O)(=O)Nc1cnc(N2CCCC2)nc1,13.98
24,NC(=O)C1=NC2=NS(=O)(=O)c3ccccc3N2N1Cc1ccc(Br)cc1,106.5

row,SMILES,Percent Effect [%]
1,CN(CC(=O)NC1(C)CCS(=O)(=O)C1)Cc1ccc(Br)cc1 (stereo not drawn),-6.576
2,Cl.Cl.Clc1cccc(C[C@@H]2NCCC[C@@H]2Nc2cccc(Cl)c2)c1,108.9
3,O=C(NCCN1CCOCC1)Nc1cnc2cc(Cl)ccc2c1O,-4.322
4,CN1[C@@H](C(=O)NCC2CC2)C[C@@H]2CN(Cc3ccco3)C[C@@H]21,11.69
5,COC1(CNC(=O)c2ccoc2)CCSC1 (stereo not drawn),-5.057
6,CCc1nnc(CN(C)C(=O)C(CC)n2c(CC)nc3ccccc32)o1 (stereo not drawn),5.212
7,O=C(COCC1CC1)Nc1cc(-c2ccc(Br)s2)n[nH]1,108.2
8,COc1cccc(CN2CCCCCC2c2cccc(C)c2)c1O (stereo not drawn),84.28
9,Cc1nc(CCNC2CCN(Cc3ccccc3)C2)sc1C (stereo not drawn),2.096
10,CCc1nnc(CN(C)c2nccc(CCC(F)(F)F)n2)o1,6.8
11,O=C(O)C1CN(c2cccc(F)c2)CCO1 (stereo not drawn),-11.48
12,Cc1cc(C)cc(C(=O)N2CCN(C(=O)N(C)C)CC2(C)C)c1,26.69
13,Br.Cc1ccccc1OC1CCN(CC(=O)Nc2ccn(C)n2)CC1,51.43
14,O=C(c1cc(C2CC2)[nH]n1)N1CCN(Cc2ccc(Cl)cc2)CC1,-11.68
15,COc1cccc(CCC(=O)Nc2c(C)nn(C)c2C)c1OC,-11.78
16,COC(=O)Cc1cccc(NC(=O)Cc2ccon2)c1,10.84
17,CCS(=O)(=O)N1CCc2ccc(NC(=O)NCCc3ccccc3)cc21,30.28
18,Cc1cnn(CCCNCc2csc(COc3ccccc3)n2)c1,86.59
19,CCc1nc(NS(=O)(=O)c2cccc(F)c2C)no1,37.51
20,CCn1nc(C)c2nc(C)nc(NC3CCCC3)c21,42.26
21,c1cc(-c2ccc3c(c2)C2(CC3)CCN(c3nncs3)CC2)ccn1,26.32

# From ChEMBL document CHEMBL3988442, “University of Dundee, Small-Polar-MMV Screening Library” (2021)
